# Assay results published in ChEMBL document CHEMBL4513216, “Probing the Open Global Health Chemical Diversity Library for Multistage-Active Starting Points for Next-Generation Antimalarials” (ACS Infect Dis, 2020).
# Screen size: about 69,000 compounds; about 8,600 (12%) showed an effect of 50% or more. The full list was thinned out, with strong results kept by preference.
# System: Plasmodium berghei
# Test: Screen against P. berghei liver stage (PbLuc), transformed with Luciferase, at 10uM
# Format: functional, HepG2
# Details: tested at 10 uM
row,SMILES,INHIBITION
1,CCNc1ncc(C(=O)NC2CCOCC2)cn1,1.94%
2,O=C(NCC1CC1)[C@H]1C[C@@H]2CCN(CCc3ccccc3)C[C@H]2O1,54.4%
3,c1cnc(N2CCOC3(CCN(CC4CCCCC4)CC3)C2)nc1,34.7%
4,Cc1cc(CN(C)Cc2ncc(-c3ccccc3)o2)no1,50.7%
5,CC(NC(=O)NC1CCN(Cc2ccncc2)CC1)c1ccccc1F (configuration not stated),68.9%
6,Cc1nn(C)c(C)c1C1COCCN1C(=O)NC1CC1 (configuration not stated),17.5%
7,c1cc(-c2noc(CN3CCn4c(nnc4C4CC4)C3)n2)cs1,-14.65%
8,CC(C)(C)NC(=O)c1ccc(COCC(F)(F)F)o1,14.2%
9,CS(=O)(=O)N1CCC(Cc2cnc(Br)cn2)CC1,33.2%
10,Cc1cccc(=O)n1CCC(=O)N1CCC2(CC1)OCCCC2O (configuration not stated),24.2%
11,NC(=O)c1cnn2c1NCC(CNCCc1cccs1)C2 (configuration not stated),21.75%
12,Cc1nc(CN2CCN(CC(O)CN3CCOCC3)CC2)oc1C (configuration not stated),4.34%
13,COc1ccc(OCCNC(=O)N2CCS(=O)(=O)CC2)cc1,-16.35%
14,Cc1cc(C)c(CNC(=O)NCc2ccc3c(c2)OCCO3)c(=O)[nH]1,-54.6%
15,O=C1CN(c2ccc(CNC(=O)NCC3CCOC3)cc2)CCN1 (configuration not stated),0.411%
16,O=C(COc1cccc(F)c1)N1C[C@@H](O)[C@H](N2CCOCC2)C1,32.3%
17,Cc1nc(N(C)C)nc(C)c1NC(=O)c1ccccc1F,64.3%
18,O=C(Cc1csc(-c2ccsc2)n1)N1CCN(c2cnccn2)CC1,-40.2%
19,CCOCCCNC(=O)c1nnn(Cc2ccccc2)c1OC,13.5%
20,COCC(=O)N1CC[C@H]2C[C@H](c3nnc(C4CC4)o3)O[C@@H]2C1,-6.3%
21,Cc1nnc(N2C[C@@H](Oc3ccccn3)[C@H]3OCCC[C@H]32)s1,-23.8%
22,Cc1nc(C)n(Cc2cccc(NC(=O)NC(C)(CO)C3CC3)c2)n1 (configuration not stated),47.4%
23,Cc1cccc(-n2cc3nc(N4CCC(C)CC4)[nH]cc-3c2=O)c1,23.4%

row,SMILES,INHIBITION
1,COCCS(=O)(=O)NC(C)c1ccc(-n2nc(C)cc2C)cc1 (configuration not stated),69.7%
2,CSCC(CCO)NC(=O)Nc1cccc(Br)c1 (configuration not stated),-4.94%
3,C=Cc1ccc(C(=O)N2CCCC(Nc3ccc(F)cc3)C2)cc1 (configuration not stated),36.8%
4,CN(C)c1cc(CNC(=O)c2ccccc2Cl)ccn1,-7.35%
5,O=C(Nc1c(N2CCCC2)cccc1N1CCCC1)c1cnccn1,48%
6,CC(Cn1ccnc1)NC(=O)N1CCN(Cc2ccco2)CC1 (configuration not stated),-13.65%
7,O=C(CCc1ccsc1)NS(=O)(=O)Cc1ccon1,55.4%
8,Cc1cc(C)cc(C(=O)N2CCN(C(=O)N(C)C)CC2(C)C)c1,18.6%
9,c1cc(-c2ccc3c(c2)C2(CCNCC2)CC3)ccn1,82.2%
10,CN(C)C(=O)NC[C@@H]1OC[C@H]2CN(Cc3cccc(F)c3)CC[C@H]21,69.6%
11,COc1cc(CNc2cnn(CC(F)F)c2)ccc1O,21.9%
12,Cc1ccc(CN2CCC3(CCN(c4cnn(C)c4)C3=O)C2)s1 (configuration not stated),1.94%
13,COc1cccc(N2CC3(CCN(C(=O)NC(C)C)C3)CC2=O)c1 (configuration not stated),-11.2%
14,COCCOCC(=O)N1CCCC(c2ncc[nH]2)C1 (configuration not stated),-45%
15,CCCN(C)CCC(=O)N1CCCC1Cn1cccn1 (configuration not stated),-15.5%
16,NC(=O)C(NCc1nn(-c2ccccc2)c2c1CCC2)c1ccccc1 (configuration not stated),8.15%
17,CCc1n[nH]c(C2CN(C(=O)CCn3ccccc3=O)CCO2)n1 (configuration not stated),-22.9%
18,O=C1NCC2(CCCN(C(=O)Cn3nc4ccccc4n3)CC2)O1 (configuration not stated),4.87%
19,O=C(Nc1ccc(N2CCCCC2)nc1)N1CCc2sccc2C1,-10.8%
20,CCn1cc(NC(=O)c2cc(C)nc(N3CCOCC3)n2)cn1,15.35%
21,CCn1nc(CNC(=O)C2CCCN(C(=O)COC)C2)c2ccccc21 (configuration not stated),10.5%
22,CCNC(=O)CN(CC)C(=O)c1csc(Cc2ccccc2F)n1,32%
23,CCc1nc(C)c(C(=O)NCCNC(=O)c2cccs2)s1,58%

row,SMILES,INHIBITION
1,CC1CCC(O)(CSc2nnnn2C2CC2)CC1 (configuration not stated),-44.2%
2,CCN1CCOCC2(CCCN(c3nncs3)C2)C1 (configuration not stated),52.3%
3,CCOCC(=O)NCCCn1ccnc1-c1ccccc1,16.5%
4,c1csc(CN2CCC3(CC2)CCN(CC2CCOCC2)C3)n1,-8.85%
5,N#Cc1ccc(NC2CCN(CC(F)F)CC2)c(F)c1,8.53%
6,Cc1nc(C)c(C(=O)N2CCc3cc(F)ccc3C2C)o1 (configuration not stated),52.6%
7,CS(=O)(=O)NC[C@]12COC[C@H]1CN(C(=O)N1CCCC1)C2,21.3%
8,Cc1ccccc1CN1C[C@H]2CC[C@@H](C1)N(CC1CCC1)C2=O,28.3%
9,Cc1ccc(NC2CCN(C(=O)COc3ccccc3)CC2)nn1,-29.7%
10,Cc1noc(CN2CCN(c3cncc(Cl)n3)CC2)n1,5.05%
11,CC(=O)Cn1c(C)cc(=O)c2cc(F)ccc21,82.4%
12,CN(Cc1cccs1)C(=O)CN1CCOC(Cn2cncn2)C1 (configuration not stated),62.6%
13,CN(Cc1ccc(F)cc1)C(=O)NCc1nnc2n1CCC2,-21.8%
14,Cc1ccc(Sc2nccn(C)c2=O)cc1,-53.1%
15,CN1CCN(Cc2cn3c(n2)CNCC3)CC1,36.4%
16,CC(=O)Nc1nc(C(=O)NCc2ccc(N3CCCCCC3)nc2)cs1,67.2%
17,CN(C)CCn1c2c(ccc1=O)CC(NCc1cccnc1)CC2 (configuration not stated),34.9%
18,Cc1cnn(CCNc2nc(C)cc(N(C)C)n2)c1,21.5%
19,Cc1cnn(CCNCC(=O)N2CCN(c3ccccn3)CC2)c1,-0.613%
20,CCc1nnc(CN(C)c2cc(C)nc3c(C)c(C)nn23)o1,36.7%
21,O=C1c2cccnc2OC(CN2CCOCC2)CN1Cc1cccs1 (configuration not stated),15.4%
